For 57 molecules, CPE inhibition results are on record in PubChem BioAssay AID1621 (Southern Research Specialized Biocontainment Screening …, 2009).

In all, about 290,000 compounds went through this assay and about 60 (0.02%) were called active. About 1% were inconclusive and are not listed. How the calls were made is not given here. Only a sample is shown. Results with a measured potency or affinity are listed apart.

This test can be described thus: inhibition of WNV-induced cytopathic effect – cell-based, CPE readout (AID 1621). The conditions noted are these: West Nile virus-infected cells, at 10 µM, stronger effect = higher value.
Turning to `ClC(/C=N/n1cnnc1)=C/c1ccccc1`, the CPE inhibition is 2.95% (inactive).
For `CC(/C=N/n1cnnc1)=C\c1ccccc1`, the CPE inhibition was -0.2% (inactive).
With `Cc1ccc2nc(Nc3ccccc3)c(C=O)c(=O)n2c1`, the CPE inhibition was -0.78% (inactive).
On to `CCN(CC)C(=O)Nc1c(C)n(C)n(-c2ccccc2)c1=O`, for which the CPE inhibition was 0.37% (inactive).
In the case of `CCOC(=O)c1c(CN2CCN(C)CC2)n(-c2ccccc2)c2cc(Br)c(O)cc12` it was 0.39% (inactive).
Then `CCOC(=O)c1c(CN2CCOCC2)n(-c2ccccc2)c2cc(Br)c(O)cc12`, with 1.59% (inactive); and `COc1ccc(CCN(C)C(=O)c2cccc(S(=O)(=O)NCc3ccccc3)c2)cc1OC`, with -1.05% (inactive); and `CC(C)c1cc(C(C)C)c(S(=O)(=O)N2c3ccccc3[C@@]3(Br)C[C@H]4C(=O)N[C@@H](Cc5ccccc5)C(=O)N4[C@@H]23)c(C(C)C)c1`, with 2.08% (inactive).
`O=C1N[C@@H](Cc2ccccc2)C(=O)N2[C@@H]1C[C@@]1(Br)c3ccccc3N(S(=O)(=O)c3ccccc3)[C@@H]21`: the CPE inhibition is -0.59% (inactive).
In the case of `CCOC(=O)c1c(C)c(C(=O)NCc2cccs2)c(C)n1CC` it was -0.75% (inactive); in that of `Fc1cccc(Cl)c1Cn1nnc2c(N3CCC4(CC3)OCCO4)ncnc21`, 0.17% (inactive).
Regarding `COc1cc2c(O)c3c(c(-c4ccc5c(c4)OCO5)c2cc1OC)C(=O)OC3`, the CPE inhibition was 12.1% (inactive).
`COc1ccc(C(=O)Oc2ccc3c(c2)OCO3)cc1OC`: the CPE inhibition was 0.51% (inactive).
With `Cc1nn(Cc2ccccc2Cl)c2sc(C(=O)OC3CCCC3=O)cc12` (configuration not stated), the CPE inhibition is -0.34% (inactive).
In the case of `O=C(NCC(c1cccnc1)N1CCOCC1)NC1CCCCC1` (configuration not stated), the CPE inhibition was 0.45% (inactive).
Turning to `CCOC(=O)c1c(-c2ccc(F)cc2)csc1NC(=O)c1c(-c2ccccc2)noc1C`, the CPE inhibition is -0.66% (inactive).
As for `COC(=O)c1c(-c2ccc(C)cc2)csc1NC(=O)c1c(-c2ccccc2)noc1C`, the CPE inhibition was 0.29% (inactive).
For `COCCCNC(=S)N1CCCN(c2nc3cc(C)ccc3cc2C#N)CC1`, the CPE inhibition was -0.77% (inactive).
With `COc1cc(C(=O)N2CCCN(c3nc4cc(C)ccc4cc3C#N)CC2)cc(OC)c1OC`, the CPE inhibition was 0.84% (inactive).
Then `COc1cc(-c2csc(NC3CCCCC3)n2)cc(OC)c1OC`, with -0.66% (inactive); and `COc1ccc(/C=C2\SC(=S)N(NS(=O)(=O)c3ccc(C)cc3)C2=O)c(OC)c1`, with -0.03% (inactive); and `O=C(CN1CCOCC1)Nc1nc(-c2ccc(Cl)cc2)cs1`, with -0.54% (inactive).
For `N=C1C(c2nc(-c3ccc(F)cc3)cs2)=C(O)CN1CCCN1CCOCC1`, the CPE inhibition was 2.36% (inactive).
As for `CNc1nc2ccccc2n1CC(=O)c1ccccc1`, the CPE inhibition is -1.12% (inactive).
In the case of `Cc1cccc(NC(=O)CCN2CCOCC2)c1`, the CPE inhibition was 0.1% (inactive).
In the case of `CCOC(=O)c1sc(=NC(=O)c2cccs2)n(C)c1C` it was 0.29% (inactive); in that of `CCN(CCCNC(=O)c1cc2c(-c3cccc(OC)c3)nn(C)c2s1)Cc1ccccc1`, 11.5% (inactive).
Take `CCN(CC)CCNC(=O)c1cc2c(-c3cccc(OC)c3)nn(C)c2s1`: the CPE inhibition was 10.3% (inactive).
In the case of `Cc1c(C(=O)c2ccc(Cl)c([N+](=O)[O-])c2)c2ccccn2c1CCC#N` it was 0.29% (inactive); in that of `O=C(CN1C(=O)NC2(CCCCCC2)C1=O)Nc1ccc(S(=O)(=O)N2CCOCC2)cc1`, 0.5% (inactive); in that of `CSCCC(N=Cc1c(O)n(-c2ccc(F)cc2)c(=O)[nH]c1=O)C(=O)O` (configuration not stated), 0.06% (inactive).
In the case of `COc1ccc(-c2csc(N(CCCN(C)C)C(=O)c3cccs3)n2)cc1` it was 0.38% (inactive); in that of `COc1ccc(-c2csc(N(CCCN(C)C)C(=O)c3ccccc3F)n2)cc1`, -0.14% (inactive).
Then `Cc1ccc2nc(-c3ccc(NC(=O)CCN4C(=O)c5ccccc5C4=O)cc3)sc2c1`, with -0.32% (inactive).
Turning to `O=C(COc1ccc([N+](=O)[O-])cc1)N(Cc1ccccc1)Cc1ccccc1`, the CPE inhibition was -0.78% (inactive).
In the case of `COC(=O)c1c(NC(=O)C(C)(C)C)sc2c1C(C(=O)OC)CC2` (configuration not stated) it was -0.06% (inactive); in that of `COC(=O)c1c(NC(=O)C(C)C)sc2c1C(C(=O)OC)CC2` (configuration not stated), 1.21% (inactive).
In the case of `CC1=C(C(=O)N2CCCC(CCC(=O)NCc3ccccc3F)C2)OCCO1` (configuration not stated) it was -0.63% (inactive).
In the case of `N=c1c2c(ncn1CCN1CCOCC1)Oc1ccc3ccccc3c1C2c1ccccc1` (configuration not stated) it was 2.66% (inactive).
On to `COc1ccc(C2c3ccc4ccccc4c3Oc3ncn(CCN4CCOCC4)c(=N)c32)cc1` (configuration not stated), for which the CPE inhibition was -0.91% (inactive).
In the case of `COc1ccc(C2c3ccc4ccccc4c3Oc3ncn(CCO)c(=N)c32)cc1OC` (configuration not stated) it was 57.3% (inactive).
In the case of `COc1ccc(C2c3c(ncn(CCCN4CCOCC4)c3=N)Oc3ccc4ccccc4c32)cc1OC` (configuration not stated) it was -1.6% (inactive); in that of `COc1ccc(C2c3c(ncn(CCN4CCOCC4)c3=N)Oc3ccc4ccccc4c32)cc1OC` (configuration not stated), -1.66% (inactive).
Then `COc1ccc(C2c3ccc4ccccc4c3Oc3ncn(CCCO)c(=N)c32)cc1` (configuration not stated), with -1.98% (inactive); and `Cc1nc2nc(CCc3ccccc3)nn2c(C)c1Cl`, with 0.45% (inactive).
On to `CN(Cc1ccon1)C(=O)CCc1nnc(Cc2ccc(-c3ccccc3)cc2)o1`, for which the CPE inhibition was -0.95% (inactive).
Turning to `Cc1cccc(-n2c(C)cc(C)c(C#N)c2=O)c1`, the CPE inhibition is 0.53% (inactive).
Take `O=C(NNc1ccccc1[N+](=O)[O-])Nc1ccc(F)cc1F`: the CPE inhibition was -0.58% (inactive).
Then `O=C(CCc1nc2ccccc2s1)OCc1ccccc1F`, with -0.14% (inactive); and `O=c1c2c(-c3cccc([N+](=O)[O-])c3)ccnc2[nH]n1-c1ccccc1`, with 0% (inactive).
In the case of `COCCn1c(N)c(N(Cc2ccccc2)C(=O)Cc2c(Cl)cccc2Cl)c(=O)[nH]c1=O` it was -0.15% (inactive); in that of `O=C(CSc1nc2ccccc2c(=O)n1-c1ccc(F)cc1)Nc1ccc(C(=O)O)cc1`, 0.03% (inactive); in that of `C=CCn1c(SCC(=O)Nc2ccc3c(c2)CCC3)nc2ccccc2c1=O`, -0.68% (inactive).
In the case of `O=C(CSc1nc2ccccc2c(=O)n1-c1ccc(F)cc1)Nc1ccc(N2CCOCC2)cc1`, the CPE inhibition is -1.03% (inactive).
As for `CCCCn1c(SCC(=O)Nc2ccc3c(c2)CCC3)nc2ccccc2c1=O`, the CPE inhibition is -0.76% (inactive).
Take `COc1cccc(-n2c(SCC(=O)Nc3ccc4c(c3)CCC4)nc3ccccc3c2=O)c1`: the CPE inhibition was 2.86% (inactive).
In the case of `Cc1ccc(-n2c(SCC(=O)Nc3ccc(N4CCOCC4)cc3)nc3ccccc3c2=O)cc1`, the CPE inhibition was 12.4% (inactive).
